# Assay results as given in the supplement of paper PMC6555819.
# Tests used:
# Assay in all cases: PBM binding z-score (relative to random genomic background probes); higher = stronger binding; sequences stand for … in GC…GCGATTGACAGCGTAGAATGAAGG
# [1] = test system: RARb homodimer (NR concentration 270 nM)
# Method in brief: (§1)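 Probes were double-stranded and carried 34-nt variable regions with direct-repeat seeds, single-nucleotide variants, half-site ablations and random human genomic background sequences, printed on custom Agilent 4×180K protein-binding microarrays. Arrays were incubated 1 h with ligand-free nuclear receptor dimers in PBS pH 7.4, 2% milk, 0.02% Triton X-100, 1 mM DTT, 0.2 mg/mL BSA and 0.4 mg/ml salmon testes DNA. Antibodies against each partner (one per run) detected binding, and scanned fluorescence was regression-normalized. Binding z-scores use the random background probes as reference.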
# [2] = test system: RARg:RXRa (NR concentration 270 nM, RXRa partner concentration 90 nM)
# Method in brief: as §1
# [3] = test system: RARg homodimer (NR concentration 270 nM)
# Method in brief: as §1
# [4] = test system: RXRa DBDmut IVT, anti-RXR (DBD mutation: RXRa K156A/R161A, NR concentration 90 nM)
# Method in brief: as §1
# [5] = test system: RXRa homodimer (NR concentration 180 nM)
# Method in brief: as §1
# [6] = test system: THRa:RXRa (NR concentration 90 nM, RXRa partner concentration 90 nM)
# Method in brief: as §1
# [7] = test system: THRa homodimer (NR concentration 90 nM)
# Method in brief: as §1
# [8] = test system: VDR homodimer (NR concentration 270 nM)
# Method in brief: as §1
Sequence,PBM binding z-score [1],PBM binding z-score [2],PBM binding z-score [3],PBM binding z-score [4],PBM binding z-score [5],PBM binding z-score [6],PBM binding z-score [7],PBM binding z-score [8]
GGAACGAGGACAAAGTTGATAGCATCTGTCGACG,0.33,0.769,1.2,1.23,0.361,2.36,0.861,0.141
CGTCCAAGGTCAGAGAGGTCAGTAAATGCCGAGT,5.22,5.95,7.02,3.45,5.43,4.24,2.87,5.99
TCTGCTAGGTCAGTTGGCCAGCTAACGAGCTGCC,2.15,2.56,3.53,0.428,0.616,1.27,-0.473,-0.804
TCTTGTAGATCAATAGAGGTTAATAAAGTGCGCT,1.15,0.715,0.545,0.551,1.33,2.36,-0.525,0.459
TTACCAAGGTGAAGGTCGTCGATCCCTCTGTAGA,1.78,1.59,1.7,-0.188,2.12,2.36,0.653,-0.137
CGAACTAGGTCAGAACAGGCCAGTGAAGGATGAT,2.09,2.58,2.86,0.213,1.28,2.53,-0.201,-0.281
CCTACTGGGCCAGAGGTCATTGATTCCAATGCTC,4.02,4.51,3.89,1.52,4.88,3.22,1.09,3.61
TCTCGGAGGACACAAAAGGTCAGAGCTCGACATC,4.4,4.67,4.91,1.15,3.9,3.41,1.1,1.02
ACAGACAGGTGATGACGGTAACTCAGGCTATCAT,0.213,0.122,0.261,-0.0365,0.15,0.339,-0.087,-0.266
GCTGGTAGGTCAACTGATGGTCAGCTAAAGCTCG,3.79,5.73,5.34,1.57,3.65,2.54,0.0326,0.11
GCTTACCGGTCAAAGGTTATAGCATGAATAGAAT,2.62,5.63,3.54,0.541,5.37,2.2,-0.177,0.217
CCTAGTTGGTCAGGAGGTCTCACACCGGATATGA,1.11,0.617,0.718,-0.451,0.298,0.191,0.505,0.261
CATACAGGGTCAGCTAAGCCAGAGTAGGGACGGC,2.87,4.23,4.37,1.77,4.2,3,0.863,1.04
ACAGACAGGTGAGTGAAGGTAACTGAGCTGGACG,0.0356,0.592,0.479,-0.622,0.511,1.75,-0.353,-0.218
CCTACTGGGCCACGAAAGGTCATTGACTCAGTGA,4.8,4.9,4.53,0.581,4.92,3.77,0.711,2.15
CCTTACGGGTCACTGGCAGGTTATAGCATTTGGA,3.16,5.81,4.75,1.66,4.96,3.14,0.323,1.16
AGTCAAAGTTCATCTAGGTAAAGTAAGATATGCT,3.76,5.67,6.09,4.8,5.07,3.07,0.199,5.29
CGAACGAGGGCATGAGTTGATAGCTAATGCCGAT,0.599,1.51,1.52,2.15,0.984,1.25,-0.207,1.67
CCTTACGGGTGAAGGTTATAGCACGGGTGGTACG,0.868,0.873,0.868,-1.61,1.23,0.509,0.0246,-0.283

Sequence,PBM binding z-score [1],PBM binding z-score [2],PBM binding z-score [3],PBM binding z-score [4],PBM binding z-score [5],PBM binding z-score [6],PBM binding z-score [7],PBM binding z-score [8]
CCTACTGGGCCACGAAAGTTCATTGATTCAGTGA,3.23,2.04,2.29,1.34,1.46,1.74,-0.104,4.01
ACGATTAGTTGAGACGAGGGCAACCGATAGGTTG,0.939,0.385,0.643,-0.112,0.354,2.41,-0.196,0.605
ACTATTAGTTGACTTAGGGCGACCGATACGACGC,0.553,0.564,0.841,1.02,0.421,1.12,0.262,0.166
GCGACTGGGGCACAGCAGGTTACCATAAGGTTGG,1.23,0.566,0.841,-0.647,0.331,2.47,-0.0588,-0.59
TCTATTAGCTGAAGGGCAACCGACGAGTCCGTTT,0.986,0.404,0.211,0.755,0.365,-0.0875,-0.551,0.695
ATATGTAGGTTATCGGGTCATTCACTTTGCGCAT,3.14,3.43,2.55,1.88,3.56,3.39,2.94,3.12
ACTAGCAGGCCAAGGGACACTCAAGATTAGTCCG,0.745,0.424,0.835,-0.24,-0.0147,-0.112,-0.143,-0.433
TCTTGTAGATCAATAGACGTTAAGAAAGTGCGCT,-0.66,-0.0458,0.0391,0.88,-0.042,-0.347,-0.846,0.0604
CGTAGCAGGCCAGGGTCACTCAAGCATTTCGCTT,2.51,3.02,2.53,0.749,3.36,2.84,1.33,1.18
GTACCAAGGTGAATAGGCCGTTGATGAGTAGGCG,0.865,0.98,0.694,-0.306,0.633,1.16,0.224,-0.141
ATCGAAAGGTCGACGTGAGTATAGAGAAAGGGAA,2.07,3.93,3.91,1.34,3.94,1.79,-0.87,0.464
TAACCTAGGTCAGATCGGGCCAGTATACGCTATA,2.52,3.36,3.68,0.17,1.94,4.19,0.384,0.367
CGTCAAAGTTCAACTAAGGTAACATAAAGCACGC,4.23,5.98,6.47,4.9,5.01,5.25,1.77,3.89
CCTACTGGTCCATTCAGAGGTCATTGATCATATG,4.13,3.66,2.62,1.73,3.92,2.91,2.07,4.16
CAAACTAGGTCACGAAAGGTCAGAGTCGAATGAC,5.65,7.33,7.81,2.37,7.38,4.84,2.26,2.55
ATCTCTAGGTAAAGTTTAGTGAAAGATCGATAGA,0.401,0.251,0.558,0.303,0.0525,0.362,0.126,0.236
CGAACTAGGTCAGAACAGGACAGTGCAGGATGAT,2.14,2.44,3.46,0.591,1.26,3.38,0.224,0.113
TCTAGTTGGTCACGGAGGTCACACATGACGGGTA,4.7,4.74,4.94,1.1,4.96,3.73,2.5,3.54
CCTTACGGGTCAAGGGTATAGCACGGGTGGTACG,3.17,4.8,4.86,0.672,5.32,2.38,0.0653,0.904

Sequence,PBM binding z-score [1],PBM binding z-score [2],PBM binding z-score [3],PBM binding z-score [4],PBM binding z-score [5],PBM binding z-score [6],PBM binding z-score [7],PBM binding z-score [8]
CCTTACGGGTCAAGGTTACAGCACGGGTGGTACG,3.8,5.07,4.96,0.498,5.42,3.38,1.09,1.19
GCTATTAGTTGAAAGGGCAACGGAATGATTCTCG,1.94,1.36,1.26,0.668,1.2,0.463,-0.221,0.0426
GGAACAAGGGCAAAGTTGATAGCATCTGTCGACG,1.5,1.92,1.83,1.5,1.27,0.979,-0.125,0.766
TGAATGAGGTTACAGATCAGGGAACGTGGCGTCG,0.793,1.89,1.4,0.394,2.29,2.67,0.836,0.364
AGCCAAAGTTCATCTAGGTAACGTAAGATATGCT,4.1,5.56,5.88,4.5,4.72,3.15,0.256,5.28
TCATATAGGTAAACAGGTGAAAGTACGTAAGTTA,0.897,0.775,0.637,1.58,1.31,0.952,0.331,0.523
CCAAGCAGGCCAATCTGGGTCACTCAAGGCTTGA,2.26,1.4,1.34,0.0779,1.25,3.74,0.319,0.154
CTCGAAAGGTCCTGCTCAGGTGAGTATACCAAAC,0.614,0.95,0.414,-0.0806,0.666,2.11,0.634,-0.488
CCTGCTAGGTCAATGGTCATCTAAAGCAGCTCGC,2.97,3.73,4.61,1.79,2.51,2.23,0.612,0.333
CCTAGGTGGTCAAGGTCACACACGCTATAGGTAC,4.16,4.81,4.61,1.79,4.66,4.09,4.01,3.06
CCGAGTAGGTTAAGGGGCATTCAGGCAACGGTGA,1.56,1.08,0.926,0.277,1.43,1.32,0.369,0.685
ACAGACAGGTGAGTGATGGTAACTCAGCTGGACG,-0.167,0.351,0.407,-0.204,0.27,-0.225,-0.414,-0.122
CCTACTGGGCTACGAAAGGTCATTGATTCAGTGA,4.59,4.54,4.54,0.401,5.27,3.44,0.738,2.02
TTACCAAGGTGAAGGGCGTTGATCCCTCTGTAGA,0.953,0.413,0.407,-0.371,0.755,1.49,0.536,-0.115
GCTATTAGTTGAACGGGCAACCGAATGATTCTCG,-0.0848,-0.133,0.229,0.557,-0.15,-0.33,-0.617,-0.439
CTCGAAAGGTCGGTTGAGGTGAATATACGGATAA,2.32,2.98,2.77,0.545,2.5,5.06,1.58,0.52
CATACTGGGCCATTCAGAGGTCATTGATCATATG,4.15,4.52,3.48,1.39,3.85,3.21,1.4,3.67
AATATAGGGTCACTAGGCCAGAGTAGGTACGAAT,3.3,5.24,4.94,2.94,5.71,3.61,1.67,2.21
